We go through 94 compounds from PubChem BioAssay AID1851 (National Center for Advancing Translational Sciences (NCATS), 2009).

Molecules are shown by their SMILES. Values joined by “and” are separate entries in the source; they are usually repeats but may differ in a detail not shown here. Equal entries are not always repeated. About 4,000 (25%) of roughly 16,000 compounds were called active. About 26% were inconclusive and are not listed. The list is a sample of the results. Values without a mark were called inactive. The call rests on the fitted dose curve; in most records, active means well fitted curve in the direction sought with a large enough effect; inconclusive means small, poorly fitted or top-dose-only effect, or effect the other way; inactive means no such curve, though single readings can be large or run the other way.
On the % scale 0 is the no-effect control and ±100 the full control effect.

Chain of Cytochrome P450 2C9 (Homo sapiens) (P11712 whole entry, looked up): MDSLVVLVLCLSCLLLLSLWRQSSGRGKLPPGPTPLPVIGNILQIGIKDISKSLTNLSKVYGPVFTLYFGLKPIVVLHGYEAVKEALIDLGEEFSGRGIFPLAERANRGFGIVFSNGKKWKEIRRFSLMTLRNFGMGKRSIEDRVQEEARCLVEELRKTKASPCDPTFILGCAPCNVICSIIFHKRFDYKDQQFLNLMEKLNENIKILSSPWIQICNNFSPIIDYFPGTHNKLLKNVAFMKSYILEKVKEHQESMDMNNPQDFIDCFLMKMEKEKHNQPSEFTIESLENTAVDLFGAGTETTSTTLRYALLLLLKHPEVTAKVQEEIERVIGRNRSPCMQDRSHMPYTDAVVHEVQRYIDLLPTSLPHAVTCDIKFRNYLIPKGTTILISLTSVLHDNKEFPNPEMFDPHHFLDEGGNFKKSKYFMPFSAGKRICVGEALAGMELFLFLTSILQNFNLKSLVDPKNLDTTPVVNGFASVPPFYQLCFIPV

The experiment addresses Cytochrome P450 2C9 (Homo sapiens) (UniProt P11712). The experiment is described as follows: Cytochrome panel assay with activity outcomes. Particulars: recombinant CYP, pro-luciferin dealkylation, luminescence, p450-cyp2c9; series mostly up to 57.1 µM.
Consider `CCCC/C=C/C(NC(=O)c1ccco1)c1ccccc1` (centres undefined), for which the AC50 (usually the concentration at which the activity in the assay is half-maximal) was 15.8 µM (active).

As to `COc1ccc(NC(=O)N2CCCC3(CCN(C(=O)c4c(C)noc4C)CC3)C2)cc1`, the AC50 entry is “inactive”.

Consider `Clc1cccc(Nc2ncnc3ccc(Br)cc23)c1`, for which the AC50 is 14.1 µM (active).

For the compound `O=C(Nc1cccc(F)c1)Nc1ccccn1`, the AC50 is 25.1 µM (active).

For the compound `Cc1cnc(CNc2ccnc(-c3ccoc3)n2)cn1`, the activity, negative = inhibition is 12.6% [at 2.29 µM].

In the case of `CS(=O)(=O)N1CCC[C@@]2(CCN(C(=O)Nc3cccc(F)c3)C2)C1`, the AC50 result was “inactive”.

As for `CCC(Sc1nc2n[nH]c(C)c2c(=N)n1-c1cccc(Cl)c1)C(=O)NCCOC` (centres undefined), the AC50 was 4.47 µM (active).

`COc1ccc2[nH]cc(CCNc3nc(-c4ccc(N(C)C)cc4)nc4ccccc34)c2c1`: the AC50 is 0.398 µM (active).

Regarding `Cc1cccc(Nc2cc(Cl)nc(SCC(=O)O)n2)c1C`, the AC50 result is “inactive”.

Regarding `CCOC(=O)N1CCN(C(=O)c2cc(-c3ccc(F)cc3)[nH]c2C)CC1`, the AC50 entry was “inactive”.

In the case of `O=C(Nc1ccc(Br)cc1)C1CCC(=O)N1Cc1ccccc1Cl` (centres undefined), the AC50 is 0.447 µM (active).

In the case of `Cn1c(=O)c2c(ncn2CC(COCc2ccccc2Cl)OCc2ccccc2Cl)n(C)c1=O` (centres undefined), the AC50 was 15.8 µM (active).

For `COc1cccc(/C(O)=C2/C(=O)C(=O)N(c3cc(C)on3)C2c2cccs2)c1` (centres undefined), the AC50 is 14.1 µM (active).

With `COc1ccc(C2C(C(=O)c3ccco3)=C(O)C(=O)N2Cc2cccnc2)cc1OC` (centres undefined), the AC50 result is “inactive”.

In the case of `CCOc1ccc(N2C(=O)CN=C2Nc2ccccc2F)cc1`, the AC50 was 12.6 µM (active).

Consider `O=C(c1ccncc1)N1CCC2(CC1)CN(C(c1ccccc1)c1ccccc1)C2`, for which the half-maximal activity concentration (AC50) was 10 µM (active).

For `COc1ccc(C(=O)N2CCC3(CCCN(Cc4ccccc4)C3)CC2)cc1`, the AC50 entry was “inactive”.

On to `COC(=O)c1ccc(NC(=O)C2CCCCC2C(=O)O)cc1` (centres undefined), for which the AC50 result is “inactive”.

For `CCCCC(=O)NCCc1c(Cc2ccccc2)[nH]c2ccccc12`, the AC50 result is “inactive”.

With `COC(=O)N1CCC[C@@]2(CCN(C(=O)Nc3cccc(C#N)c3)C2)C1`, the AC50 entry is “inactive”.

With `C[N+]1(C)CCC[C@@H](OC(=O)C(O)(c2ccccc2)c2ccccc2)C1`, the AC50 result is “inactive”.

On to `NC(=O)c1csc(-c2ccc(CO)o2)n1`, for which the activity, negative = inhibition is 6.84% [at 11.4 µM].

`CCCCC1CCC(c2nc(-c3ccccn3)no2)CC1` (centres undefined): the concentration at half-maximal activity (AC50) was 14.1 µM (active).

Regarding `COc1cccc(OC)c1OCCCN1CCOCC1`, the AC50 entry is “inactive”.

Turning to `CN[C@H](CC(=O)O)C(=O)O`, the AC50 entry was “inactive”.

On to `Cn1c(=O)c2c(nc(C(=N)SCC(=O)O)n2C)n(C)c1=O`, for which the activity, negative = inhibition was -13.3% [at 11.4 µM].

Turning to `CC[N+](CC)(CC)CCOc1ccc(/C=C\c2ccccc2)cc1`, the AC50 result was “inactive”.

For `CC(NC(=O)OCc1ccccc1)C(=O)NCC1CCCO1` (centres undefined), the AC50 result is “inactive”.

Regarding `Cn1ncc(C#N)c1/N=C/N1CCCCCC1`, the AC50 result was “inactive”.

Consider `NCC(=O)Nc1ccccc1`, for which the activity, negative = inhibition was 17% [at 11.4 µM].

Regarding `C[C@@](N)(C(=O)O)c1ccc(S(=O)(=O)O)cc1`, the AC50 entry is “inactive”.

With `CC(C)CN1CC[C@@]2(CCCN(C(=O)c3cc(C(F)(F)F)cc(C(F)(F)F)c3)C2)C1`, the AC50 result is “inactive”.

For `Oc1cc2c(cc1O)[C@H](c1ccccc1)CNCC2`, the AC50 entry is “inactive”.

Consider `C[N+](C)(C)CCCCCC[N+](C)(C)C`, for which the AC50 entry was “inactive”.

For `O=C(c1csnn1)N1CCC2(CCCN(c3ccc(-c4ccccc4)cc3)C2)CC1`, the AC50 result was “inactive”.

As to `COc1ccc(/C=N/NC(=S)NC2CCS(=O)(=O)C2)cc1OC` (centres undefined), the AC50 result was “inactive”.

On to `CCc1ccc(C(C(=O)NCc2ccc(OC)cc2)N(CCOC)C(=O)Cc2cccs2)cc1` (centres undefined), for which the AC50 was 10 µM (active).

For `COc1cccc(CN2C(=O)N(C(C)C)C(N(O)C(=O)NC(C)C)C2(C)C)c1OC` (centres undefined), the AC50 was 15.8 µM (active).

As to `Cc1nc(S(=O)(=O)N2CCOCC2)c(C#N)c(C)c1Cl`, the AC50 result was “inactive”.

Regarding `CSCCC(NC=C1C(=O)OC(C)(C)OC1=O)C(=O)O` (centres undefined), the AC50 entry was “inactive”.

Consider `O=[N+]([O-])c1cc(F)c(N2CCOCC2)cc1N1CCCCC1`, for which the AC50 was 7.08 µM (active).

`O=C(CSc1nc2ccccc2c(=O)n1CCCC(=O)N1CCCC1)NCc1ccco1`: the AC50 is 7.08 µM (active).

In the case of `O=C(c1ccco1)N1CCC[C@@]2(CCN(c3ccccc3)C2)C1`, the AC50 result was “inactive”.

For the compound `O=C(COC(=O)c1cccc(S(=O)(=O)N2CCN(c3ccccc3)CC2)c1)NCc1ccco1`, the AC50 was 2.24 µM (active).

Turning to `CC(=O)N1CCC[C@@]2(CCN(Cc3ccccc3)C2)C1`, the AC50 result was “inactive”.

Turning to `O=C(Nc1cccc(NC(=O)N2CCN(c3ccccc3)CC2)c1)N1CCN(c2ccccc2)CC1`, the AC50 was 7.94 µM (active).

In the case of `CCN(c1nc(N)c(C(=O)N=C(N)N)nc1Cl)C(C)C`, the AC50 result was “inactive”.

For `CCOC(=O)C(C)(C)[C@H](O)C(C)C`, the activity, negative = inhibition is -6.81% [at 11.4 µM].

In the case of `Cc1ccc(NC(=S)Nc2nc(CC(=O)Nc3ccccc3)cs2)cc1`, the half-maximal activity concentration (AC50) is 2.82 µM (active).

For the compound `CS(=O)(=O)N1CCC[C@@]2(CCN(C(c3ccccc3)c3ccccc3)C2)C1`, the AC50 entry is “inactive”.

Take `O=C(Nc1cnc2ccccc2c1)c1cccc(-n2cnnn2)c1`: the AC50 result is “inactive”.

`C[C@@H](c1ccccc1)N1C(=O)[C@H]2[C@H]3[C@H](O)[C@H](O)C/C(=N/OC[C@@H](O)COCc4ccco4)[C@H]3CC[C@@H]2C1=O`: the activity, negative = inhibition is 10.7% [at 11.4 µM].

For `O=c1c2ccc(Cl)cc2nc(-c2cccc(C(F)(F)F)c2)n1O`, the AC50 is 5.01 µM (active).

As to `CC(C)N=C(Nc1ccc(Cl)cc1)c1cccnc1`, the AC50 result was “inactive”.

Consider `CCCC(=O)NC(Nc1ccccc1F)C(Cl)(Cl)Cl` (centres undefined), for which the concentration at half-maximal activity (AC50) was 8.91 µM (active).

Turning to `O=C1C2C3C=CC(C2C(=O)N1CN1CCOCC1)C1C2C(=O)N(CN4CCOCC4)C(=O)C2C31` (centres undefined), the activity, negative = inhibition is -4.42% [at 11.4 µM].

For `O=c1c2ccc([N+](=O)[O-])c3cccc(c32)c2nc3ccccc3n12`, the AC50 entry is “inactive”.

As for `Oc1ccc([C@@H]2CNCCc3c2cc(O)c(O)c3Cl)cc1`, the AC50 result was “inactive”.

On to `CC(C)=CCC/C(C)=C/CO/N=C1/C[C@@H](O)[C@@H](O)[C@@H]2[C@@H]3C(=O)N(C4CCCCC4)C(=O)[C@H]3CC[C@@H]12`, for which the activity, negative = inhibition is -8.91% [at 11.4 µM].

Turning to `FC(F)(F)c1cc(CN2CC3(CCNCC3)C2)cc(C(F)(F)F)c1`, the AC50 entry was “inactive”.

Regarding `CC(C)NC(=O)N1CCC2(CC1)CCN(C(=O)c1cccc(F)c1)CC2`, the AC50 result was “inactive”.

For the compound `CCS(=O)(=O)NCCc1cc2ccc(C)cc2[nH]c1=O`, the AC50 result was “inactive”.

For `CCC(Sc1nc(=O)cc(N)n1CCc1ccccc1)C(=O)Nc1ccccc1C#N` (centres undefined), the AC50 was 2.51 µM (active).

Turning to `Cc1cccc(NC(=O)CSc2nc3ccccc3c3nc(CCc4c(C)n[nH]c4C)nn23)c1`, the AC50 was 1.26 µM (active).

Turning to `CS(=O)(=O)N(CC(=O)Nc1cccc(F)c1)c1cccc([N+](=O)[O-])c1`, the AC50 is 3.55 µM (active).

With `N#CC1(Nc2ccc(-c3ccc(NC4(C#N)CCCC4)cc3)cc2)CCCC1`, the activity, negative = inhibition was -5.08% [at 11.4 µM].

On to `CC(C)OC(=O)C1=C2SCC(=O)N2C(N)=C(C#N)C1`, for which the AC50 is 8.91 µM (active).

Regarding `CCN(CC)CCOc1ccc(Cc2ccccc2)cc1`, the AC50 was 15.8 µM (active).

For `CCOC(=O)NNc1nncc2ccccc12`, the AC50 entry was “inactive”.

With `Cn1c(=O)c2c(nc(N/N=C\c3ccccc3C(=O)O)n2C)n(C)c1=O`, the activity, negative = inhibition was 7.56% [at 11.4 µM].

In the case of `CCN1CCCC1CNC(=O)C(=O)Nc1ccc(OC)cc1` (centres undefined), the AC50 result is “inactive”.

Take `NC[C@](O)(CS(=O)(=O)O)c1ccc(Cl)cc1`: the AC50 result is “inactive”.

Turning to `C/C(CCN1CCc2nc(-c3ccccc3)c(-c3ccccc3)cc2C1)=N\O[C@@H](C)CN1CCCc2nc(C)c(C)cc21`, the activity, negative = inhibition was -19.9% [at 11.4 µM].

In the case of `O=C(NC1CCCCC1)c1sc(=S)n2c1[nH]c(=O)c1ccccc12`, the AC50 is 0.2 µM (active).

As to `CCCCOC(=O)c1ccc(O)cc1`, the activity, negative = inhibition is -30% [at 25.6 µM].

For the compound `Cc1ccc([N+](=O)[O-])cc1NC(=S)NC(=O)CC(C)(C)C`, the concentration at half-maximal activity (AC50) is 2.24 µM (active).

`CC(C)Cn1c(-c2nn(C)cc2Cl)n[nH]c1=S`: the AC50 entry is “inactive”.

Take `c1ccc(-c2nc(NCc3cccnc3)c3ccccc3n2)cc1`: the AC50 was 3.55 µM (active).

Regarding `COc1cccc(Cn2c(=O)c(-c3ccc(Cl)cc3)nc3cnc(N4CCNCC4)nc32)c1`, the AC50 was 12.6 µM (active).

Consider `CCOC(=S)SCC(=O)O`, for which the activity, negative = inhibition is 4.25% [at 11.4 µM].

Take `CN(C)CCNC(=O)Cn1nc(-c2ccc(Cl)cc2)ccc1=O`: the AC50 result is “inactive”.

On to `Cc1ccc(S(=O)(=O)N[C@H](CO)C(=O)O)cc1`, for which the activity, negative = inhibition was -14.1% [at 11.4 µM].

Regarding `Cc1[nH]c2ccccc2c1/C=C/c1cc[n+](C)cc1`, the AC50 entry was “inactive”.

Take `O=C(CCS(=O)(=O)c1cccc2nsnc12)NC1CCCCC1`: the AC50 entry was “inactive”.

For the compound `CC1(C)CC2(CC(c3cccs3)c3cc(Cl)c(O)cc3O2)NC(=S)N1` (centres undefined), the concentration at half-maximal activity (AC50) is 1 µM (active).

As for `Cc1noc(C)c1-c1cc(Nc2ccc(F)cc2)ncn1`, the activity, negative = inhibition was -1.17% [at 2.29 µM].

`c1csc(CNc2cc(-c3ccoc3)ncn2)c1`: the activity, negative = inhibition was -7.77% [at 2.29 µM].

On to `COc1ccc(-c2cc(C(=O)Nc3cc(OC)c(OC)c(OC)c3)no2)cc1OC`, for which the AC50 result is “inactive”.

Regarding `N#Cc1cccc(NC(=O)N2CCC3(CC2)CCN(C(=O)c2ccco2)CC3)c1`, the AC50 entry was “inactive”.

Consider `CC1CC(C)CN(CCCNC(=O)C2CCCN(c3nnc(N4CCCC4=O)s3)C2)C1` (centres undefined), for which the AC50 result is “inactive”.

As for `CC(C)(C)NC[C@H](O)COc1cccc2c1CCCC2=O`, the AC50 entry is “inactive”.

As for `COC(=O)c1cc(NS(=O)(=O)c2ccc(N3CCCCC3)c([N+](=O)[O-])c2)cc(C(=O)OC)c1`, the AC50 is 0.631 µM (active).

As for `Cc1nc2cnc(N3CCN(C)CC3)nc2n(-c2ccccc2)c1=O`, the AC50 entry is “inactive”.

With `O=C1C[C@@H](O)[C@@H](O)[C@H]2[C@@H]3C(=O)N(c4cccc(Oc5ccccc5)c4)C(=O)[C@@H]3CC[C@H]12`, the activity, negative = inhibition is -10.3% [at 11.4 µM] and 1.22% [at 11.4 µM].
